Source: PubChem (University of Kansas High Throughput Screening Laboratory)
Pf apPOL block: Pf-apPOL inhibitors, biochemical, fluorescence. Plasmodium falciparum apicoplast DNA polymerase (apPOL). Recombinant Pf-apPOL, molecular beacon fluorescence, 1.5 h. inhibition, % at 10 µM. hit rate 0.25% among 210,000. AID 1794808, 2022
mHTT-CaM PPI inh: mutant huntingtin-calmodulin interaction inhibitors – biochemical, AlphaScreen, primary screen | inhibition, % at 15 µM | AlphaScreen His-mHTT/GST-CaM binding, luminescence | hit rate 3.6% among 190,000 | P42858
Target sequence (P42858 whole entry, looked up, change not shown): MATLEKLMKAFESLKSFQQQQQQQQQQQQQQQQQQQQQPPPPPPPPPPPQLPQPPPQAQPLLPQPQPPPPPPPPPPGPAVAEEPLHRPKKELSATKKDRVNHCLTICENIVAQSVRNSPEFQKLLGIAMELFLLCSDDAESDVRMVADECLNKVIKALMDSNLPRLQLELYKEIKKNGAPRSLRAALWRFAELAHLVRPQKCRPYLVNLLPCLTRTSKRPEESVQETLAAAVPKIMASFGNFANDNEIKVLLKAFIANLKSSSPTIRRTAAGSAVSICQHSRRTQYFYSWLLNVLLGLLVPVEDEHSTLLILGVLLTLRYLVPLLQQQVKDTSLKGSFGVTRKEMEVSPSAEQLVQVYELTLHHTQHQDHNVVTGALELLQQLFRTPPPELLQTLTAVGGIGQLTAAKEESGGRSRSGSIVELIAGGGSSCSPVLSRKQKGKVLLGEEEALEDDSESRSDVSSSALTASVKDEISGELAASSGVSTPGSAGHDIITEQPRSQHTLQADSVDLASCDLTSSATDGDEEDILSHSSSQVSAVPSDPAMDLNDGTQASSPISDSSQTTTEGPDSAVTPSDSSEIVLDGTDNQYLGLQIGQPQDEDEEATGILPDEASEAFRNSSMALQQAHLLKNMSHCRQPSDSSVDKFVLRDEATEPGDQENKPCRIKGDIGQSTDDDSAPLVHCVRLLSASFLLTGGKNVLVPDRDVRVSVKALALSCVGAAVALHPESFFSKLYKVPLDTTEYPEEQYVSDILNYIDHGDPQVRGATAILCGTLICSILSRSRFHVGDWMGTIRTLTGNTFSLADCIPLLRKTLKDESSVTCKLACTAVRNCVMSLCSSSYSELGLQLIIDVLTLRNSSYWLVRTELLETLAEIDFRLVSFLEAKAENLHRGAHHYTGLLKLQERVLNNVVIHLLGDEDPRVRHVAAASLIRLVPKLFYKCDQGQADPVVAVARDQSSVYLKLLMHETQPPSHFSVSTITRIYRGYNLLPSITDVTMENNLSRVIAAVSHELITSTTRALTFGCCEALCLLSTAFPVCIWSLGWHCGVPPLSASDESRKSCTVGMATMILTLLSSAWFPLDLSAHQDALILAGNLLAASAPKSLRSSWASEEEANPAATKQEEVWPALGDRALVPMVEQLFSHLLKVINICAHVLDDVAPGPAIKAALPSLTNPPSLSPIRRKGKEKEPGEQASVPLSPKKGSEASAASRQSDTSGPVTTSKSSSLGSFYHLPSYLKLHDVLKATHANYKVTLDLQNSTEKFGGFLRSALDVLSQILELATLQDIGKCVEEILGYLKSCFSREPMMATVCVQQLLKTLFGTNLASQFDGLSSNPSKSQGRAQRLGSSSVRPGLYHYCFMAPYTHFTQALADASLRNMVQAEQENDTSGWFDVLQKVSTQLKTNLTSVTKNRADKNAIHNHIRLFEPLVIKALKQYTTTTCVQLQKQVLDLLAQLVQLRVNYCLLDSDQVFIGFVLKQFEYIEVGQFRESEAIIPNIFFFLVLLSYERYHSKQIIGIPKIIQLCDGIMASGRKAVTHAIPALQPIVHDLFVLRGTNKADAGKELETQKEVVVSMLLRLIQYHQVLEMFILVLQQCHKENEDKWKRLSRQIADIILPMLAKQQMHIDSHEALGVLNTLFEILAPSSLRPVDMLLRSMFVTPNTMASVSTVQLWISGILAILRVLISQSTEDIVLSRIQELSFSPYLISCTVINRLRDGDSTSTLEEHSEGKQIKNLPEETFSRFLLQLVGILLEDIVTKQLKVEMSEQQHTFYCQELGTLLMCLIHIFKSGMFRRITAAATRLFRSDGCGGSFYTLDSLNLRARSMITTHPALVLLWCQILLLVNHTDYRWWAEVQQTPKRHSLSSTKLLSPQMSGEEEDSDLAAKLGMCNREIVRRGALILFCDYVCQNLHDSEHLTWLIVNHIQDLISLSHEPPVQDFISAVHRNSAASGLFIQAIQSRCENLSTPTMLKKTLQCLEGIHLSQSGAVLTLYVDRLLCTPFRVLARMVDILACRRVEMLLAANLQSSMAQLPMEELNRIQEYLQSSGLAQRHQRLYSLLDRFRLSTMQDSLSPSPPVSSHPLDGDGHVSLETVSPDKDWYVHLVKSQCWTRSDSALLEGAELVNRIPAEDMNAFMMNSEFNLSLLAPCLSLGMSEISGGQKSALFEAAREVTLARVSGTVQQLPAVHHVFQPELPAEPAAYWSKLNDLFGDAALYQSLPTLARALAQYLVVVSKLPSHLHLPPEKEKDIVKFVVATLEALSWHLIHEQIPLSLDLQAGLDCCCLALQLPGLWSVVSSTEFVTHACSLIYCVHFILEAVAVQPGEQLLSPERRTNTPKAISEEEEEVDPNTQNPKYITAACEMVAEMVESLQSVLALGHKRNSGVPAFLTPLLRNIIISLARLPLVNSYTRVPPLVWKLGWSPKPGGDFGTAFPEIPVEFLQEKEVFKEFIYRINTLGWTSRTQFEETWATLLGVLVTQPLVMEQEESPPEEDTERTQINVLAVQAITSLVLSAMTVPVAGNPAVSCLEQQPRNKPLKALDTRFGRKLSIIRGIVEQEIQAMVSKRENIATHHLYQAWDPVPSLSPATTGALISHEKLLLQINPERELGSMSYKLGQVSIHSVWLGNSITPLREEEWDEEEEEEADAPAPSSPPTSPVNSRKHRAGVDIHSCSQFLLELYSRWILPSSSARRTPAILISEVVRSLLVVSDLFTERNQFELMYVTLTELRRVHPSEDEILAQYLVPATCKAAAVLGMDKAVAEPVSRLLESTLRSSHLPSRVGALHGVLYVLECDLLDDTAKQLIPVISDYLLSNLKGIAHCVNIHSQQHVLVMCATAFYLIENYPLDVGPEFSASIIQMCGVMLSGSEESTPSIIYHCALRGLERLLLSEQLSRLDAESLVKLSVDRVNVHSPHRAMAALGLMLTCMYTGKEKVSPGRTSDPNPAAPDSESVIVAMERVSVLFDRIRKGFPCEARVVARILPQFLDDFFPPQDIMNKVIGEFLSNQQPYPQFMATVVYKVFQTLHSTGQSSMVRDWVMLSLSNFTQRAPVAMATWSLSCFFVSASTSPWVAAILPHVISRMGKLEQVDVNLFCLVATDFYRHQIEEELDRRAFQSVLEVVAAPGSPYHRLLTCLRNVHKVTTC
Numbers stand for hits; n = inactive; x = no result shown; ! = not confirmed by another sample. This is one part of a sample in which hits are shown more often than they occur. Cut-off read from the data, not from the text of the source: active = inhibition above about 50%; inactive = the rest.

SMILES	Pf apPOL block	mHTT-CaM PPI inh
O=C(Nc1c(Cl)cc(Cl)c2cccnc12)c1ccco1	n	n
COc1cc(NC(=O)Cc2ccc(OC)c(OC)c2)c2ncccc2c1	n	n
O=C(CCc1ccccc1)NC(c1cccs1)c1ccc2cccnc2c1O (stereo unspecified)	n	n
C=CC(COCc1ccccc1)N(Cc1ccc(OC)cc1)S(=O)(=O)c1ccccc1Br (stereo unspecified)	n	n
Cc1noc(C)c1CCC(=O)Nc1cccc(-c2ccc(N3CCCC3)nn2)c1	n	n
CCC1CCCCN1C(=O)c1nn2c(c1Cl)NC(c1ccccc1)CC2C(F)(F)F (stereo unspecified)	n	87
O=C(Nc1ccc(Cl)cc1)Nc1ccc(F)c(F)c1	n	n
CCCn1cc2c3c(cccc31)CN(C(=O)c1cccc(F)c1)CC2	n	66.2
COc1ccc(Nc2ccc(OC)cc2)cc1	n	90
CC(=O)Nc1ccc(S(=O)(=O)NCCSCc2ccc(Cl)c(Cl)c2)cc1	n	90
COc1cccc(C=C2Oc3c(ccc4c3CN(c3ccc5c(c3)OCCO5)CO4)C2=O)c1OC	n	77
CCOc1ccc(C(C)NC(=O)c2cc(NC(C)=O)cc3nc(C)ccc23)cc1 (stereo unspecified)	n	n
Cc1ccc(Nc2ccc(NC(=O)c3snnc3C)cc2)nn1	n	100
O=C(c1ccncc1)N1CCC(c2nncn2-c2ccccc2)CC1	n	n
CCCC(=O)NC(c1ccc(Cl)cc1Cl)c1cc([N+](=O)[O-])c2cccnc2c1O (stereo unspecified)	n	99
N#CC1=C(S)NC(=O)C([n+]2ccccc2)C1c1ccc(F)c(Br)c1 (stereo unspecified)	n	n
Oc1c(C=NC2CCCCC2)[nH]c2ccc(Br)c(Cl)c12	n	76.0
Cc1nc(-c2ccc(N3CCN(C(=O)c4c(F)cccc4F)CC3)nc2)no1	n	n
Cc1ccc([N+](=O)[O-])cc1N=Cc1nc(-c2ccc(Cl)cc2)oc1O	n	n
CC(=O)N1CCc2sc(C(=O)N3CCN(c4cc(C)ccc4C)CC3)cc2C1	n	65
O=C(Nc1ccc(Cl)c(C(F)(F)F)c1)C(NS(=O)(=O)c1cccs1)c1ccccc1 (stereo unspecified)	n	100
CCOc1ccc(NC(=O)CSc2nnc(-c3cccc(N)c3)n2C)cc1	n	n
O=C(c1ccccc1F)N1CCC(n2nc(-c3ccsc3)ccc2=O)CC1	n	86
O=C(CN1CCCCC1)N1N=C(c2ccccc2)CC1c1ccc2c(c1)OCO2 (stereo unspecified)	n	n
Cc1ccc(C(N)=NC(=NS(=O)(=O)c2ccccc2)c2ccccc2)cc1	n	n
SMILES	Pf apPOL block	mHTT-CaM PPI inh
N#CC(C(=O)c1cccs1)=C1SCCS1	n	x
COc1cccc(/C=C2\C(=O)NN(c3ccc(C)c(Cl)c3)C2=O)c1OCC#N	n	n
O=C(Nc1ccccc1)c1cccc(S(=O)(=O)Nc2ccc(F)cc2)c1	n	n
COc1ccc(N2CCN(C(=O)CC3CCN(C(=O)c4[nH]c(C)cc4C)CC3)CC2)cc1	n	n
Cn1c(CCNC(=O)c2cn3ccccc3n2)nc2ccccc21	n	n
CC(=O)N1N=C(c2c(-c3ccccc3)c3cc(Cl)ccc3[nH]c2=O)CC1c1ccc(Cl)cc1 (stereo unspecified)	n	100
O=C1Nc2ccccc2C1=Nc1ccc(Nc2ccccc2)cc1	n	100.0
Cc1cccc(NC(c2ccc(F)cc2)c2ccc3cccnc3c2O)n1 (stereo unspecified)	n	100
O=C(CSc1ncnc2c1sc1ccccc12)NC1CCCCC1	n	n
NNc1nnc(-c2ccccc2)c(-c2ccccc2)n1	n	100
Oc1ccc(Cl)cc1Sc1cc(Cl)ccc1O	x	97.8
Cc1cccc(NC(=O)CN2C(=O)C(c3ccc(C(C)(C)C)cc3)=NC2(C)C)c1	n	n
C=CCNC(=O)c1c[nH]c2ccc(S(=O)(=O)N(C)c3ccc(Cl)cc3F)cc2c1=O	n	n
Cc1ccc(S(=O)(=O)Nc2ccc(Nc3ccc(-n4cccn4)nn3)cc2)c(C)c1	n	100
COc1nccnc1N1CCC(NC(=O)CCc2c(C)noc2C)C1 (stereo unspecified)	n	n
O=C(Cn1[nH]c2c(cnc3ccc(Cl)cc32)c1=O)Nc1cccc(Cl)c1	n	n
COc1ccc(C2CC(c3ccc(C)cc3)Nc3nnnn32)c(OC)c1OC (stereo unspecified)	n	n
CC(=NNc1nnc(-c2ccccc2)c(-c2ccccc2)n1)c1ccco1	n	x
COc1ccc(C(CCN2CCCC2)c2c(OC)cc(OC)c3c(-c4ccccc4)cc(=O)oc23)cc1 (stereo unspecified)	n	98
O=C(NCc1ccc(N2CCOCC2)cc1)c1cc2cn(C3CC3)cc2s1	n	n
COc1cccc(C=C2Oc3c(ccc4c3CN(Cc3ccncc3)CO4)C2=O)c1	n	n
COc1ccc(NC(=O)C2CCN(c3nccc(C)n3)CC2)c(OC)c1	n	n
CCC(=O)NC(c1ccc(OC)c(OC)c1)c1ccc2cccnc2c1O (stereo unspecified)	94!	100
O=C(NC1CCCC1)c1nn2c(C(F)(F)F)cc(-c3ccco3)nc2c1Br	n	n
Cc1cc(C)c2c(N3CCCCC3)nc(C(=O)NC(C)C)nc2n1	n	n
SMILES	Pf apPOL block	mHTT-CaM PPI inh
Brc1ccc(CNc2ccc3c(c2)ncn3-c2ccccc2)cc1	n	95
O=C1CN(C(=O)c2ccc(F)cc2)C(c2ccc(F)cc2)c2cc(Br)ccc2N1 (stereo unspecified)	n	n
CCOc1ccc(C(=O)N2CCC(c3noc(-c4ccccc4C)n3)CC2)cc1OCC	n	n
Cc1ccc(NC(=O)COc2ccccc2Cl)cc1[N+](=O)[O-]	n	n
O=C(Cc1ccc(F)cc1)N1CCCC1c1nc(-c2cccc(Cl)c2)no1 (stereo unspecified)	n	n
CN(C)c1ccc(CNc2ccc3c(c2)ncn3C)cc1	n	n
Cc1ccc(-n2c(SCC(=O)Nc3ccc4c(c3)OCCO4)nc3c(c2=O)SCC3)cc1	n	n
Oc1ccc(Cl)cc1/C=C/c1ccc2cccc(O)c2n1	n	100.3
CCn1nccc1C(=O)N1CCCCC1c1nncn1CC1CC1 (stereo unspecified)	n	n
Clc1ccc(C2CC(c3ccccc3)Nc3ncnn32)cc1 (stereo unspecified)	n	n
O=C(CSc1ccccn1)c1ccc2c(c1)OCO2	n	n
O=C(CCc1ccccc1)N1CCC(Nc2cccnc2)C1 (stereo unspecified)	n	n
CCc1[nH]c(=S)[nH]c(=O)c1C#N	n	x
COc1ccc(-c2nnc(C)c(NCc3ccccc3)n2)cc1	n	n
COc1ccc(N(CC(=O)Nc2ccc(OCc3ccccc3)cc2)S(C)(=O)=O)cc1OC	n	n
COc1ccccc1-c1nc(C2CCN(C(=O)Cc3c[nH]c4ccccc34)CC2)no1	n	76
O=C(Cc1cccc(F)c1)N1CCCC1c1nc(-c2cccc(Cl)c2)no1 (stereo unspecified)	n	n
N#Cc1c(N)nc(SCC(=O)c2ccc(Br)cc2)c(C#N)c1-c1ccc(O)cc1	n	78.5!
Cc1ccc(-c2csc(=Nc3cccc(Cl)c3)n2CCO)cc1	n	93.0
COc1ccc(-c2cc(C(F)(F)F)n3nc(C(=O)O)c(Cl)c3n2)cc1OC	n	83.0
